High-throughput results from PubChem.
Shown are actives, neighbours in structure and some others; about 3% of the full set was active somewhere.
L929 necroptosis = L929 zVAD cell death inhibition; viability rescue, % at 10 µM; AID 1377; 220,000 tested, 0.38% active; L929 zVAD necroptosis rescue, ATP luminescence, 24 h; with zVAD 60 µM;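 active = activation, scaled between plate controls, above about 75%, limit read from the data; inactive = activation under that limit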;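 also: 0% = zVAD with DMSO and 100% = DMSO alone without zVAD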
HMGR II inh = E. faecalis class II HMG-CoA reductase inhibition. purified E. faecalis HMGR, NADPH absorbance 340 nm kinetic. inhibition, % at 10 µM. 190,000 tested, 0.41% active. AID 1066;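 active = inhibition above a set limit, the median over all tested compounds plus 3 SD, cut at about 9.5% in these data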;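 also: enzyme runs in reverse so mevalonate oxidation gives rising NADPH absorbance; 0% = complete reaction with DMSO and 100% = background rate lacking mevalonate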
ROMK primary = modulators of human ROMK potassium channel. 130,000 tested, 2% active. Tet-inducible ROMK, thallium flux fluorescence; actives lie on both sides. B-score at 10 µM;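 active = signal ratio slope over the read window, or its plate-corrected B-score, at least 3 SD from the plate mean, either direction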;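 also: B-score of the F/F0 ratio slope over 7 to 12 s after thallium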
Target sequence (P48048 whole entry, looked up): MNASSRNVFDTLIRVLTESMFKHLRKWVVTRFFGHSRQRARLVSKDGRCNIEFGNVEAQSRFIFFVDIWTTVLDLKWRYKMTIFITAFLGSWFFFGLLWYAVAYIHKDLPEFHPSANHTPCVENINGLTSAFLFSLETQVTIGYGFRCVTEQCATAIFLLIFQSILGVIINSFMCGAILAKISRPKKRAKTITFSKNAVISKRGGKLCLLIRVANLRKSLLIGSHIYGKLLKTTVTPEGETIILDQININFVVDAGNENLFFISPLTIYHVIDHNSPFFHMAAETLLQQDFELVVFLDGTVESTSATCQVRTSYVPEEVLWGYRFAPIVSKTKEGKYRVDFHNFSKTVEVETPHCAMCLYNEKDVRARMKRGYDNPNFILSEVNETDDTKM
14-3-3 Bad inh = disrupts binding of bovine 14-3-3 zeta to phospho-Bad peptide. P63103. TR-FRET 14-3-3zeta/Dy647-pBad peptide displacement, 1 h. inhibition, % at 21.7 µM. 220,000 tested, 0.71% active;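 active = inhibition above about 70%, limit read from the data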;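 also: 0% = full 14-3-3 plus peptide FRET controls and 100% = background without 14-3-3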
TNF necrop inh = inhibitors of TNF-alpha induced necroptosis in Jurkat FADD-/- cells. Jurkat FADD-/- TNF necroptosis rescue, ATP luminescence, 24 h; 0 = TNF only, 100 = no-TNF cells. 220,000 tested, 0.068% active. AID 463075. activation (protection from cell death), % at 10 µM;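 active = activation, meaning protection from cell death, of at least 50% relative to plate controls; inactive = activation below 50%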;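 also: necroptosis triggered by 40 ng/mL TNF-alpha added together with compound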
Calpain2 inh = calpain II (pig) inhibition; purified calpain II, fluorogenic peptide substrate, 30 min; inhibition, % at 16 µM; 220,000 tested, 0.37% active; AID 1236;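 active = inhibition above about 50%, limit read from the data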
* = called active by the depositor; i = inactive; nt = no result shown; [ ] = dose if it differs, or a comment.

SMILES	L929 necroptosis	HMGR II inh	ROMK primary	14-3-3 Bad inh	TNF necrop inh	Calpain2 inh
COC(=O)c1cc(=O)n(-c2ccc(C(F)(F)F)cc2)[nH]1	1	nt	nt	1	2	3
COc1n[nH]c(C(=O)NCc2ccccc2)c1[N+](=O)[O-]	2	12*	0.24	-6	1	-9
COc1ccc(S(=O)(=O)N2c3ccccc3OCC2c2ccccc2)cc1 (centres undefined)	0	1	nt	3	-17	23
C=C(C)COc1ccc(-c2[nH]ncc2Oc2cccc(OC)c2)c(O)c1	0	3	0.91	20	1	57*
CSc1nc2ccc3nc(NC(=O)c4cccs4)sc3c2s1	0	0	nt	73*[fluorescence artefact?]	0	-315
Cc1ccc(NC(=O)Cn2c(O)c(N=NC(=O)c3cc4ccccc4cc3O)c3ccccc32)cc1	1	1	nt	82*[fluorescence artefact?]	1	-22
Cc1c(Nc2cc(N3CCOCC3)c3nonc3c2[N+](=O)[O-])c(=O)n(-c2ccccc2)n1C	0	-1	0.69	-1	0	8
Cc1nc(NC(=O)c2ccc(Cl)cc2)sc1-c1csc(Nc2cccc(F)c2)n1	0	-3	nt	73*	-13	-17
CCc1nc(N)nc(N)c1-c1ccc(Cl)cc1	1	15*	nt	-3	-22	0
N#Cc1c(NC(=S)NC(=O)c2ccccc2)sc2c1CCCC2	0	1	-0.1	-8	2	-9
Cc1ccc2nc(-c3ccc(NC(=S)NC(=O)C(C)C)cc3)sc2c1	0	-5	-0.002	-4	0	-74
N#Cc1c(NC(=O)c2cnccn2)sc2c1CCCC2	1	-2	nt	-20	-4	-17
CC(C)[C@H](NC(=O)[C@H](CCCN=C(N)N)NC(=O)NC(Cc1ccccc1)C(=O)O)C(=O)NC(C=O)CCCN=C(N)N (some centres undefined)	65	-4	nt	4	1	51*
O=C1OCC2=C1C(c1ccc(F)cc1)CC(=O)N2c1ccc(F)cc1 (centres undefined)	-1	-4	1.2	-4	0	-12
COC(=O)c1ccc(C(=O)N2CCCC(CNC(=O)c3ccccc3Cl)C2)cc1 (centres undefined)	4	-4	0.95	-4	0	-9
Cc1c(Nc2nc(-c3cccc([N+](=O)[O-])c3)cs2)c(=O)n(-c2ccccc2)n1C	-1	-4	-0.072	88*	1	3
CCCOc1ccc(/C(O)=C2\C(=O)C(=O)N(CCCOC)C23C(=O)N(C)c2ccccc23)cc1 (centres undefined)	1	-7	nt	70*	-1	1
CCOCCc1nnc(NC(=O)C(CC)c2ccccc2)s1 (centres undefined)	0	1	-0.011	6	0	-14
O=C(O)c1ccc(-n2ncc3c2/C(=C/c2cccc([N+](=O)[O-])c2)CC3)cc1	1	nt	nt	-2	0	7
Cc1ccc(/C=C2\Oc3c(ccc(O)c3CN3CCN(C)CC3)C2=O)cc1	59	-2	nt	-8	2	i
COCCNC(=O)/C(C#N)=C/c1ccc(OCc2ccccc2)cc1	1	-5	nt	1	0	15
COc1n[nH]c(C(=O)Nc2nc3ccccc3s2)c1[N+](=O)[O-]	0	0	-0.14	-6	0	1
CCOC(=O)Cn1c(=NC(=O)CSC(C)=O)sc2ccccc21	1	-3	nt	-8	1	8
Cc1nc2c3cc(Cl)ccc3n(CCN3CCCCC3)c2s1	1	1	-2.3	-7	-2	2
COc1cccc(-c2nn(-c3ccccc3)cc2CN(C)C(C)c2ccon2)c1 (centres undefined)	1	-3	0.0094	6	2	36
SMILES	L929 necroptosis	HMGR II inh	ROMK primary	14-3-3 Bad inh	TNF necrop inh	Calpain2 inh
CC1CCc2sc(C(=O)N/N=C/c3ccc(O)cc3)cc2C1 (centres undefined)	1	nt	nt	-2	-15	2
CCOc1ccc(OCC)c(-c2c(=O)n(OCc3ccccc3C(=O)OC)c3ccccc3[n+]2[O-])c1	0	-3	nt	2	-5	-7
CCn1c(CSc2nc3ccccc3[nH]2)nc2cc(C(=O)O)ccc21	0	-2	0.025	35	1	21
Cc1ccc(OCCn2cc(/C=C3\C(=O)NN(c4ccccc4)C3=O)c3ccccc32)cc1	nt	-4	1.1	-2	3	-47
CCc1ccc2c(c1)C(c1ccc([N+](=O)[O-])cc1)=NNC(c1ccc(C)cc1)=N2	1	-7	1.7	-5	1	61*
O=S(=O)(Nc1nc(-c2sccc2Cl)cs1)c1cc(Cl)ccc1Cl	0	3	nt	87*	-2	54*
Cc1ccc(S(=O)(=O)c2c(C)cc(C)nc2N2CCCCC2)cc1	0	-2	1.2	-6	-1	33
O=C(Nc1ccccc1)c1cc(S(=O)(=O)N2CCSCC2)ccc1Cl	0	-1	2.3	-13	4	0
Cn1c(NCc2ccccc2)nc2c1c(=O)n(Cc1ccc(Br)cc1)c(=O)n2C	3	-6	-0.47	3	-2	78*
CCOC(=O)c1ccc(NC(=O)CN2C(=O)CSC(C)C2=O)cc1 (centres undefined)	0	-2	-0.2	-9	1	3
O=C(O)c1ccccc1N/N=C\c1ccnc2ccccc12	0	0	-0.51	78*	-3	16
Cc1c(NC2(c3nnnn3-c3ccc(Br)cc3)CCCCC2)c(=O)n(-c2ccccc2)n1C	0	23*	1.1	-23	-1	-3
COc1ccccc1/C=N/NC(=O)C(=O)N1CCN(c2ccccc2OC)CC1	0	-5	-0.51	-29	1	23
Cn1c(N)c(C(=O)COC(=O)CCC2CCCC2)c(=O)n(C)c1=O	1	1	-0.25	-8	1	80*
c1ccc(-c2cn(-c3ccccc3)c3[n+]2CCS3)cc1	-1	-1	-0.61	6	-5	33
CCOc1ccccc1NC1=NC2CS(=O)(=O)CC2S1 (centres undefined)	0	nt	0.44	1	1	24
CCN(CC)C(=S)NC(=O)c1ccc(OC)c(Br)c1	nt	-2	4.6*	3	1	8
CC(=O)N1CCCc2cc(S(=O)(=O)N3CCc4ccccc4C3)ccc21	0	4	-1.4	2	0	25
COc1ccc(-n2nnnc2S(=O)(=O)Cc2ccc(C(=O)O)cc2)cc1	0	2	nt	-1	-12	-44
CCC(Sc1ccc2nnc(-c3cccnc3)n2n1)C(=O)OC (centres undefined)	1	9.6*	0.64	-11	0	-147
Cc1n[nH]c(=S)n(NC(=O)/C=C/C(=O)Nn2c(=S)[nH]nc(C)c2=O)c1=O	0	-2	-0.0045	85*	0	-23
Cn1cc([N+](=O)[O-])c(C(=O)Nc2ccc(-c3nc4ccccc4[nH]3)cc2)n1	51	12*	nt	9	4	-78
Cc1ccc(NC(C)C(=O)N/N=C/c2c[nH]c3ccccc23)cc1 (centres undefined)	0	-6	0.6	-17	1	1
O=C(N/N=C1/CCCc2ccccc21)c1cc([N+](=O)[O-])cc([N+](=O)[O-])c1	1	-6	-0.082	8	1	74*
